Screening results as filed in PubChem.
In the library only some 3.4% were active in any assay of this set; here they are far more common.
FBW7 act – FBW7 E3 ligase activators, primary screen, biochemical, AlphaScreen, human. F-box/WD repeat-containing protein 7 (Homo sapiens), Q969H0. AlphaScreen FBW7–phospho-cyclin E peptide binding, activator screen. normalized activity (activation), % at 26.1 µM. 650,000 compounds, 0.13% hits. AID 1259310, 2017; in the data active = normalized activity above about 1.9%;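 note: purified mutant Fbw7 with reduced substrate affinity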
MITF primary – MITF inhibitors, primary screen, biochemical, AlphaScreen, human. Microphthalmia-associated transcription factor (Homo sapiens), O75030. AlphaScreen MITF homodimerization, bead proximity signal. inhibition, % at 2.6 µM. 650,000 compounds, 0.91% hits. AID 1259374, 2018; in the data active = inhibition above about 50%
TEAD-YAP inh – TEAD-YAP interaction inhibition, primary screen, TEAD-YAP interaction inhibitor project, luminescence, HEK-TIYL cells | TEAD-Gal4/YAP UAS-luciferase luminescence | inhibition, % at 9.12 µM | 640,000 compounds, 1.4% hits | AID 1259422, 2018; in the data active = inhibition above about 32%
GPR151 ag – activators of human GPR151, primary screen, cell-based, PathHunter beta-arrestin, luminescence; G-protein coupled receptor 151 (Homo sapiens), Q8TDV0; PathHunter beta-arrestin GPR151 cells; activation, % at 11.2 µM; 650,000 compounds, 1% hits; AID 1508602, 2020; in the data active = activation above about 4.9%
GPR151 confirm – GPR151 activators, triplicate retest, confirmation, cell-based, PathHunter beta-arrestin, luminescence | activation, % at 11.2 µM | 6,700 tested, under 10 active | GPR151 PathHunter beta-arrestin cells, 90 min; % of EA-reagent control over plate median | shares compounds with GPR151 ag;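 active = mean percent activation across replicates above the confirmation screen cutoff of 4.91%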
GPR119 ag – GPR119 activators in beta-arrestin cells, counter-screen for GPR151 activator project, cell-based, PathHunter beta-arrestin, luminescence, triplicate | 90 min; 0 = compound-well median, 100 = enzyme-acceptor control | activation, % at 11.2 µM | shares compounds with GPR151 ag | 6,700 compounds, 0.3% hits;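 active = mean percent activation in the counterscreen above 29.09%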;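 note: counterscreen on off-target GPR119 to flag nonselective hits from the GPR151 activator screen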
Target sequence (Q8TDV5 whole entry, looked up): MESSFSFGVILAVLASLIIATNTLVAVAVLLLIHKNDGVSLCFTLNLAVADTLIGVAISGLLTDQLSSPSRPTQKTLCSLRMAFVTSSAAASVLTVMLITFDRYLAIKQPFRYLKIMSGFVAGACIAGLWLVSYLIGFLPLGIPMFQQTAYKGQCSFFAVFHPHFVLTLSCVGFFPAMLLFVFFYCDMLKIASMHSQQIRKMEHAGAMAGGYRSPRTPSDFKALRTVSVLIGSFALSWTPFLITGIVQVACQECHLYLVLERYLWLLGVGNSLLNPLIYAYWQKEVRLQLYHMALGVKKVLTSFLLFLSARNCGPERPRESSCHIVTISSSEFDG
Numbers stand for hits; n = inactive; x = not tested or not shown.

SMILES	FBW7 act	MITF primary	TEAD-YAP inh	GPR151 ag	GPR151 confirm	GPR119 ag
N#CCOC(=O)[C@H](Cc1c[nH]c2ccccc12)NS(=O)(=O)c1ccc(Cl)cc1	n	n	n	n	x	x
CCCCCc1ccc(CC(=O)Nn2c(-c3cccc(Cl)c3)nc3ccccc3c2=O)cc1	n	n	n	n	x	x
O=C(CN1C(=O)/C(=C/c2ccccc2)Sc2ccccc21)NCc1ccc2c(c1)OCO2	n	n	n	9.0	n	n
CCc1ccc(CN2CCN(S(=O)(=O)c3ccccc3[N+](=O)[O-])CC2)cc1	n	n	n	n	x	x
CC/C(C)=C(\C#N)c1nc2ccccc2[nH]1	n	n	n	5.7	n	n
COC(=O)c1cc(CNC(=O)C(C)C)cc(NS(=O)(=O)c2ccccc2Cl)c1	n	n	n	5.6	n	n
C=CCn1c(SCc2ccc(Cl)cc2)nc2cc(C(=O)N3CCOCC3)ccc2c1=O	n	n	n	n	x	x
Cc1ccc(C(=O)Nc2cccc(C(F)(F)F)c2)o1	n	n	n	7.1	n	n
COc1ccc(-n2c(O)c(C=NCc3ccc(F)cc3)c(=O)[nH]c2=O)cc1	n	n	n	7.1	n	n
Cc1nc(N2CCCCC2)c2c3c(sc2n1)CC(C)CC3 (stereo not drawn)	n	n	n	n	x	x
COc1ccc(Cc2noc(-c3ccc(OC)c(OC)c3)n2)cc1OC	n	n	n	n	x	x
COc1cccc(NC(=O)CCS(=O)(=O)c2ccc3c(c2)CC(C)N3C(=O)C2CC2)c1 (stereo not drawn)	n	n	n	n	x	x
CCc1cc2c(cc3c(=O)n(CC(=O)NC4CCCC4)nc(CC)n32)s1	n	n	n	n	x	x
CC(Oc1ccc(Br)cc1)C(=O)Nc1cccc([N+](=O)[O-])c1 (stereo not drawn)	n	n	n	6.1	n	n
FC(F)(F)c1ccc(Cl)c(NC2=NCCCCC2)c1	n	n	n	6.1	n	n
O=C(O)C(Oc1ccccc1-n1cccc1)c1ccccc1 (stereo not drawn)	n	n	n	6.4	n	n
CCn1c(SCC(=O)c2ccc(C)cc2)nnc1-c1ccccc1N	n	n	n	n	x	x
COc1ccc(-n2c(C)cc(/C=c3\sc4nc5ccccc5n4c3=O)c2C)cc1	n	n	n	n	x	x
O=C(O)C1CSC(c2ccsc2)N1 (stereo not drawn)	n	n	n	5.3	n	n
Cc1ccnc(SCc2cc(=O)c(OC(=O)c3cc(Cl)ccc3Cl)co2)n1	n	n	n	n	x	x
O=C(Nc1nc(-c2ccc(F)cc2)cs1)c1ccc([N+](=O)[O-])s1	n	n	n	n	x	x
Cc1ccccc1NC(=O)C(Cc1ccccc1)NS(=O)(=O)c1cccs1 (stereo not drawn)	n	n	n	n	x	x
COc1ccc(OC(C)C(=O)Nc2cc(Cl)ccc2C)cc1 (stereo not drawn)	n	n	n	9.3	n	n
Cn1c(=O)c2c(ncn2CC(O)CN2C(=O)c3ccccc3S2(=O)=O)n(C)c1=O (stereo not drawn)	n	n	n	6.0	n	n
O=C(CSc1ccc([N+](=O)[O-])cn1)Nc1cccc(C(F)(F)F)c1	n	n	n	5.6	n	n
SMILES	FBW7 act	MITF primary	TEAD-YAP inh	GPR151 ag	GPR151 confirm	GPR119 ag
NC(=O)COc1ccc(NC(=O)c2cncc(Br)c2)cc1	n	n	n	6.1	n	n
Fc1ccc(/C=N/Nc2nc3ccccc3s2)cc1	n	n	n	7.0	n	n
N#CCCN1CCN(c2ccc(F)cc2[N+](=O)[O-])CC1	n	n	n	5.3	n	n
Cc1ccc(-c2nnc(Nc3ccc(Br)cc3)c3ccccc23)cc1S(=O)(=O)N1CCOCC1	n	n	n	5.0	n	n
Cc1ccc(CN2C(=O)C(=O)c3cccc(C)c32)cc1	n	n	n	n	x	x
CNC(=S)N1CCC(C(=O)NC(c2cccc(OC)c2)c2ccccn2)CC1 (stereo not drawn)	n	n	n	6.9	n	n
Cc1cc(=O)[nH]c(N/N=C/c2c(C)oc3ccccc23)n1	n	n	n	n	x	x
CCOC(=O)c1cc2occc2n1CC(=O)N1CCCC1	n	n	n	7.4	n	n
O=C(NN1C(=O)C2C3C=CC(C3)C2C1=O)c1ccc(Cl)cc1Cl (stereo not drawn)	n	n	n	n	x	x
COc1ccc(CCN2C(=O)CCC2CCNCc2cccc(C(F)(F)F)c2)cc1 (stereo not drawn)	n	n	n	12	n	n
O=C(CCc1ccccc1)Nc1cc(Cl)ccc1Cl	n	n	n	n	x	x
CN(C)c1cccc2c(S(=O)(=O)Nc3nccnc3-c3ccc(CO)cc3)cccc12	n	n	n	n	x	x
O=C1NC(=O)C(C(C[N+](=O)[O-])c2ccc(O)cc2)C(=O)N1 (stereo not drawn)	n	n	n	n	x	x
C=CCc1ccccc1OCC(O)Cn1c(CO)nc2ccccc21 (stereo not drawn)	n	n	n	n	x	x
C#C[C@]1(O)CC[C@H]2[C@@H]3[C@H](C)CC4=C(CCC(=O)C4)[C@H]3CCC21C (stereo partly drawn)	n	n	n	n	x	x
NS(=O)(=O)c1cc2c(cc1Cl)NC(c1c(F)cccc1F)NS2(=O)=O (stereo not drawn)	n	n	n	n	x	x
COc1cc(CO)cc(Cl)c1OCc1ccccc1C#N	n	n	n	6.7	n	n
O=C(NCc1ccccn1)c1cccc(OC2CCN(C3CCSCC3)CC2)c1	n	n	n	8.7	n	n
CN(Cc1ccccc1)c1ccnc2c(-c3ccc(O)cc3)cnn12	n	n	73	5.0	n	n
Cc1ccc(NC(=O)c2ccc(OCC(=O)Nc3ccccc3)cc2)cc1	n	n	n	n	x	x
O=C(CC1OCCN(Cc2ccccc2)C1=O)Nc1ccc2c(c1)OCO2 (stereo not drawn)	n	n	n	9.9	n	n
N#Cc1c(NC(=O)c2cc(Cl)sc2Cl)sc2c1CCC2	n	n	n	n	x	x
COc1ccc([N+](=O)[O-])cc1NC(C)C	n	n	n	5.0	n	n
O=C(CCC(=O)N(CC(=O)NC1CCCC1)c1ccccc1F)Nc1nccs1	n	n	n	n	x	x
COc1ccc(CN2CCN(Cc3ccc(C)o3)C(CCO)C2)c(OC)c1C (stereo not drawn)	n	n	n	n	x	x
c1cc(-c2ccc3cnc(Nc4ccc(-n5cnc(N6CCOCC6)n5)cc4)nc3c2)co1	n	n	n	n	x	x
Cc1ccc(C(C)C)c(OC2=NS(=O)(=O)c3cc([N+](=O)[O-])ccc32)c1	n	n	n	13	n	n
O=C1NC(=O)C(=Cc2cccc(OS(=O)(=O)c3ccc(Cl)cc3)c2)C(=O)N1	n	n	n	n	x	x
Nc1ccccc1S(=O)(=O)NCC(=O)O	n	n	n	n	x	x
CCOc1ccc(C)cc1S(=O)(=O)NCC(c1cccn1C)N1CCCC1 (stereo not drawn)	n	n	n	5.2	n	n
